Calls of active or inactive are those of the source. Unless noted, no rule for the calls is given here.
How the values were obtained:
[1] = anti-His antibody binders, primary screen, artefact control for SMM control protein annotation, biochemical, small-molecule microarray, 635 nm fluorescence (AID 1128); settings: anti-His Alexa647 antibody binding, higher = more signal;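 also: score merges feature fluorescence with signal-to-noise for each printed compound spot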
[2] = tested on: Human papillomavirus type 1a E7 protein (residues 1-88); assay: HPV1a E7 small-molecule binders, primary screen, biochemical, small-molecule microarray, residues 1-88, 635 nm (AID 1129); settings: small-molecule microarray binding, fluorescence 635 nm; higher = more signal
[3] = target: Focal adhesion kinase 1 (Homo sapiens) (UniProt Q05397); assay: small-molecule microarray binders of FAK, primary screen, biochemical, 635/667 nm fluorescence, BSA, DTT (AID 1130); settings: PTK2 binding, 635 nm fluorescence, higher = more signal;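 also: composite of spot emission at 667 nm and signal to noise over triplicate slides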
[4] = tested on: Fibrinogen (Alexa647-labelled); assay: fibrinogen binders on compound microarrays, profiling panel, artefact control for SMM control-protein annotation, biochemical, small-molecule microarray, 635/667 nm fluorescence (AID 1131); settings: fibrinogen-A647 binding fluorescence, higher = more signal;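 also: z-score merges 667 nm fluorescence with per-spot signal-to-noise over triplicate slides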
[5] = target: Follistatin (Homo sapiens) (UniProt P19883); assay: follistatin binders on small-molecule microarrays, primary screen, biochemical, small-molecule microarray, 635/667 nm fluorescence (AID 1132); settings: FST binding, 635 nm fluorescence, higher = more signal
[6] = target: Fibroblast growth factor 2 (Homo sapiens) (UniProt P09038); assay: FGF2 binders on small-molecule microarrays, primary screen, biochemical, small-molecule microarray, 635/667 nm fluorescence (AID 1133); settings: small-molecule microarray binding, FGF2, fluorescence 635/667; higher = more signal
[7] = mitochondrial membrane potential change in A549 cells, profiling panel, cell-based, JC-1 fluorescence, basal, 24 h, 100 nL (AID 1138); settings: higher = more signal;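 also: A549 lung adenocarcinoma cells under basal conditions with no added stimulus; test concentration not given here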
Lefty1 = Lefty1 binders on small-molecule microarrays, primary screen, biochemical, small-molecule microarray, 635/667 nm fluorescence (AID 1139); settings: small-molecule microarray binding, fluorescence 635/667; higher = more signal
[8] = tested on: wheat germ agglutinin (Triticum aestivum), Alexa647-labelled; assay: wheat germ agglutinin binders on compound microarrays, profiling panel, artefact control for SMM control-protein annotation, biochemical, small-molecule microarray, 635/667 nm fluorescence (AID 1140); settings: WGA-A647 binding, 635 nm fluorescence, higher = more signal;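 also: score merges 667 nm feature emission with signal to noise over triplicate slides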
[9] = target: Luciferin 4-monooxygenase (Photinus pyralis) (UniProt P08659); assay: firefly luciferase enzyme inhibitors, primary screen, biochemical, luminescence, purified enzyme, 2006 set (AID 1141); settings: SteadyGlo luminescence, 30 min, higher = more signal, called active from +8 up or from −8 down;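 also: cell-free assay with purified firefly luciferase at 100 ng per well in PBS; test concentration not given here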
[10] = tested on: Wnt5a (protein binding on small-molecule microarray); assay: Wnt5a binders on small-molecule microarray, primary screen, biophysical, 635/667 nm fluorescence (AID 1142); settings: 635 nm fluorescence, higher = more signal;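 also: fluorescence read at 667 nm with signal to noise per printed feature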
[11] = cell viability in Huh7 cells, primary screen, cytotoxicity control for HCV replication inhibitor project, CellTiter-Glo luminescence, basal, 48 h (AID 1143); settings: Huh7 HCV replicon, higher = more signal, called active from +8 up or from −8 down;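 also: Huh7 hepatoma cells carrying a hepatitis C replication reporter with no stimulus; test concentration not given here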
[12] = P. aeruginosa biofilm formation inhibitors, primary screen, PAO1 strain, BacTiter-Glo luminescence, LB-PBS (AID 1144); settings: 12 h, higher = more signal
[13] = CREB reporter modulators without forskolin, primary screen, cell-based, PC12, CRE-LacZ reporter, unstimulated (AID 1145); settings: no forskolin, luminescence, 4.5 h, higher = more signal, called active from +8 up or from −8 down
[14] = CREB reporter modulators under forskolin, primary screen, cell-based, PC12, CRE-LacZ reporter, forskolin-stimulated (AID 1146); settings: luminescence, 4.5 h, higher = more signal, called active from +8 up or from −8 down;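 also: PC12 cells with 6xCRE LacZ reporter stimulated by forskolin 10 µM; beta-galactosidase reporter signal reflecting CREB driven transcription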
[15] = target: Streptavidin (Streptomyces avidinii) (UniProt P22629); assay: streptavidin binders on small-molecule microarray, primary screen, artefact control for SMM compound annotation, biophysical, 635/667 nm fluorescence (AID 1147); settings: streptavidin binding, higher = more signal;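 also: signal reflects streptavidin binding to arrayed compounds as a control protein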
[16] = small-molecule binders of probe aInhba, primary screen, biochemical, small-molecule microarray, 635/667 nm fluorescence (AID 1148); settings: higher = more signal;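 also: score merges 667nm spot fluorescence with signal-to-noise for antibody binding to printed compounds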
Torsin-1A (Homo sapiens) [17] = target: Torsin-1A (Homo sapiens) (UniProt O14656); assay: torsin A binders from cell lysate, primary screen, small-molecule microarray, wild-type, 635/667 nm (AID 1149); settings: COS7 hTOR1A-WT lysate, 635 nm fluorescence, higher = more signal
Torsin-1A (Homo sapiens) [18] = target: Torsin-1A (Homo sapiens) (UniProt O14656); assay: small-molecule binders of mutant TOR1A in lysate, primary screen, cell lysate, small-molecule microarray, COS7 lysate, 635/667 nm fluorescence (AID 1150); settings: COS7 hTOR1A mutant lysate, 635 nm fluorescence, higher = more signal;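 also: score pools 667 nm emission and signal to noise measuring lysate protein binding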
[19] = tested on: Sonic hedgehog protein (Shh); assay: small-molecule binders of Shh protein, primary screen, biochemical, small-molecule microarray, 635/667 nm fluorescence (AID 1151); settings: small-molecule microarray binding, 635 nm fluorescence; higher = more signal;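 also: Shh protein binding to compounds spotted on small-molecule microarray slides; score combines spot fluorescence intensity with signal-to-noise across triplicate slides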

Chain of Streptavidin (Streptomyces avidinii) (P22629 whole entry, looked up): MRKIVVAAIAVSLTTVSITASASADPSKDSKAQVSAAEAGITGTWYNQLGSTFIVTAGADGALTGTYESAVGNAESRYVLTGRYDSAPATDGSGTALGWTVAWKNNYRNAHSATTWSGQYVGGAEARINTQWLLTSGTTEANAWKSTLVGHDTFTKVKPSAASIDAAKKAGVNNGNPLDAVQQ
Chain of Torsin-1A (Homo sapiens) (O14656 whole entry, looked up): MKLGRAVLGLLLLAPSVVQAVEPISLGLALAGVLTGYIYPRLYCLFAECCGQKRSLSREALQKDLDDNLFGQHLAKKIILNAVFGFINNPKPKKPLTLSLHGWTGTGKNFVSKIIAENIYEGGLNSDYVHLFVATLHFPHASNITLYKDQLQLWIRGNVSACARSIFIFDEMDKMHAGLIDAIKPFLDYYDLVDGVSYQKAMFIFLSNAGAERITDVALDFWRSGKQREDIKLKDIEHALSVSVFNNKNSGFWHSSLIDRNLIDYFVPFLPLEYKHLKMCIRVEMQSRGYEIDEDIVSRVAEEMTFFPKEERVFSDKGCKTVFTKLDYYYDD
Chain of Follistatin (Homo sapiens) (P19883 whole entry, looked up): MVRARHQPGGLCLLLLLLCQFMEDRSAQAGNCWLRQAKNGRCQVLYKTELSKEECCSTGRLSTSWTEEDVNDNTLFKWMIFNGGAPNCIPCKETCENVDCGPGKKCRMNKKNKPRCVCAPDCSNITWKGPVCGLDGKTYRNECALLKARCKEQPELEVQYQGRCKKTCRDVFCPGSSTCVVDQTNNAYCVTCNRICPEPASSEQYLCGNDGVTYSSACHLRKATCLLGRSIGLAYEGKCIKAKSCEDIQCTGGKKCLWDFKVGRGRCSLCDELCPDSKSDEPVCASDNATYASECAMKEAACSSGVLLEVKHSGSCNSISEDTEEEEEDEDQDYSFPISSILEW
Chain of Luciferin 4-monooxygenase (Photinus pyralis) (P08659 whole entry, looked up): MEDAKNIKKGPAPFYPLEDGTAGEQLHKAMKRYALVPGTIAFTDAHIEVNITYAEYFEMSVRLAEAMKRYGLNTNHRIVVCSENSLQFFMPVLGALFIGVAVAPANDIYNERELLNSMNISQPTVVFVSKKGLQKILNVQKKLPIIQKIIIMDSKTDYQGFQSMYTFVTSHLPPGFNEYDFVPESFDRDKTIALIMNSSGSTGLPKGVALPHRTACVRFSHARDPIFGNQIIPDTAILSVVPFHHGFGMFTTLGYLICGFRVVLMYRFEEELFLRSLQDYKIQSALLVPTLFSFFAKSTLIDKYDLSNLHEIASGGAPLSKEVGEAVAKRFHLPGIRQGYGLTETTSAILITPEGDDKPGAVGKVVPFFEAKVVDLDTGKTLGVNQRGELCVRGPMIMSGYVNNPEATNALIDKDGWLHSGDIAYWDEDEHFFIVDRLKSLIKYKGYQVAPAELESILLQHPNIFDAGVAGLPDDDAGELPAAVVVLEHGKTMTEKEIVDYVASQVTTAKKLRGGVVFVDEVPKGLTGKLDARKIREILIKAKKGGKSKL
Chain of Fibroblast growth factor 2 (Homo sapiens) (P09038 whole entry, looked up): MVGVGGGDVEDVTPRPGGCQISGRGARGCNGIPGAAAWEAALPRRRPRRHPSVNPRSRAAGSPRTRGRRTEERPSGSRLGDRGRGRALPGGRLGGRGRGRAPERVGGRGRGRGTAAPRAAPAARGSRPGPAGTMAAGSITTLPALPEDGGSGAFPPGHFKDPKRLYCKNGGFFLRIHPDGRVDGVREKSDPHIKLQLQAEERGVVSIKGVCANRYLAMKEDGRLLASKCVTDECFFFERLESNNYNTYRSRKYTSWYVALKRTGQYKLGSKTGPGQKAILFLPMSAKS
Chain of Focal adhesion kinase 1 (Homo sapiens) (Q05397 whole entry, looked up): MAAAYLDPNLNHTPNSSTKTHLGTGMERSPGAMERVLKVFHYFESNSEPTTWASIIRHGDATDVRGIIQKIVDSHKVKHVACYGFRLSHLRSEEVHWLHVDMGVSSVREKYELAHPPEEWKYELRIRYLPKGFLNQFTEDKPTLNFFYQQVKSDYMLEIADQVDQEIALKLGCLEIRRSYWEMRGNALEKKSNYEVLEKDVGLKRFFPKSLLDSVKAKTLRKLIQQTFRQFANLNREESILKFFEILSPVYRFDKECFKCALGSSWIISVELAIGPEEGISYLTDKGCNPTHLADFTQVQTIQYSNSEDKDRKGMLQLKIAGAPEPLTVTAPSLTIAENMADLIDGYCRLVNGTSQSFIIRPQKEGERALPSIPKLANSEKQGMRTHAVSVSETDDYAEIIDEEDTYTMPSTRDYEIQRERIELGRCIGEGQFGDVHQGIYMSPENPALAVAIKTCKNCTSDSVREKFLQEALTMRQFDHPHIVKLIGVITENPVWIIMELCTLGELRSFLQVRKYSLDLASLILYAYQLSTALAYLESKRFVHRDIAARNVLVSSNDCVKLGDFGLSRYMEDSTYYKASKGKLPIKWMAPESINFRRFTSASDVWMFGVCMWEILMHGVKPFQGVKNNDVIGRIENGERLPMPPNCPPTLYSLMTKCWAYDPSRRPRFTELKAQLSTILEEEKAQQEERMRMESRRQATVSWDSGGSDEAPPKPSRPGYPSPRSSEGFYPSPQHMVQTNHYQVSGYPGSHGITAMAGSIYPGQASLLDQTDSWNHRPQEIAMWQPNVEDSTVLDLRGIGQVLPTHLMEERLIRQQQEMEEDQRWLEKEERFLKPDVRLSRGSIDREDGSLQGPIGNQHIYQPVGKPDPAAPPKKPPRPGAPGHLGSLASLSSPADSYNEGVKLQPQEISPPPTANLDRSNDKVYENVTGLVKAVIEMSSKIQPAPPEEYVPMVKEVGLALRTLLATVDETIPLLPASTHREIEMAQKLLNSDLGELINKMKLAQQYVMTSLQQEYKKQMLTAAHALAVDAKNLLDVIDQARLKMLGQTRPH

SMILES	composite z-score [1]	composite z-score [2]	composite z-score [3]	composite z-score [4]	composite z-score [5]	composite z-score [6]	z-score [7]	composite z-score (Lefty1)	composite z-score [8]	z-score [9]	composite z-score [10]	z-score [11]	z-score [12]	z-score [13]	z-score [14]	composite z-score [15]	composite z-score [16]	composite z-score (Torsin-1A (Homo sapiens) [17])	composite z-score (Torsin-1A (Homo sapiens) [18])	composite z-score [19]
O=C(NCC(O)CO)[C@@]1(Cc2ccccc2)COC(c2ccc(OCCCO)cc2)=N1 (stereo not given in full)	0.0139	0.0528	0.216	0.531	-0.453	0.0393	-0.165	-0.743	0.488	0.37 (inactive)	0.0149	-0.0858 (inactive)	0.741 (inactive)	0.895 (inactive)	-0.18 (inactive)	-0.131	0.124	-0.0598	0.0184	-0.342
Oc1ccc2cc[n+](Cc3cccc(OC(F)(F)F)c3)cc2c1	0.644	0.0093	0.295	-0.0505	1.33	1.51	0.579	1.38	-0.0259	-0.256 (inactive)	0.112	0.202 (inactive)	-0.452 (inactive)	-0.0243 (inactive)	-0.668 (inactive)	0.1	-0.255	0.0193	-0.527	1.89
CC(C)(C)OC(=O)CC[C@]1(C(=O)NCC(O)CO)N=C(c2ccc(OCCCO)cc2)O[C@H]1c1ccccc1CN=[N+]=[N-] (stereo not given in full)	2.31	0.705	-0.0371	1.03	0.662	0.703	-0.101	-0.637	0.959	-0.718 (inactive)	0.921	0.168 (inactive)	-1.35 (inactive)	0.0594 (inactive)	-0.209 (inactive)	1.63	0.496	0.399	2.06	-0.535
O=S(=O)(NCCCO)c1ccc(Br)cc1	0.309	0.918	0.0087	-0.088	1.17	0.663	0.802	-0.0569	0.54	-0.0622 (inactive)	0.191	-1.52 (inactive)	-0.658 (inactive)	-0.198 (inactive)	-0.472 (inactive)	0.587	-0.024	0.729	0.783	0.533
COCCCNC(=O)[C@@]1(C)c2ccccc2C(=O)N(Cc2ccccc2)[C@H]1c1ccc(CO)cc1	0.909	0.0047	0.101	-0.678	0.0033	-0.992	-0.939	-0.635	-0.505	-0.0137 (inactive)	-0.811	-4.52 (inactive)	-0.453 (inactive)	-0.295 (inactive)	-0.463 (inactive)	-0.944	-0.0963	-2.72	2.16	0.182
CC(C)OC(=O)C1=CCC(c2cccc(Cl)c2)O1 (stereo not given)	0.872	0.291	-0.0871	0.455	-0.328	-1.59	-1.4	-1.11	0.58	2.09 (inactive)	-0.593	-5.17 (inactive)	-2.12 (inactive)	-0.471 (inactive)	-0.154 (inactive)	0.245	-0.191	1.07	-0.268	-1.49
C=CCC(OC(C)=O)[C@@H]1[C@@H](N(Cc2ccc(-c3cccc(C(F)(F)F)c3)o2)C(=O)c2ccc(C)cc2)c2cc(OCCCO)ccc2N1C(=O)c1ccc2ccccc2n1 (stereo not given in full)	-0.614	-0.369	-0.223	0.33	0.839	0.131	0.61	0.727	0.717	-1.25 (inactive)	0.0861	0.0775 (inactive)	-0.293 (inactive)	0.395 (inactive)	-0.0797 (inactive)	0.256	-0.151	-0.138	0.114	0.978
COC(=O)[C@@]1(Cc2ccc(OC)cc2)[C@H]2c3cc(C(=O)N4CCCC4)n(C[C@H](O)CO)c3C[C@H]2CN1C(=O)c1ccccc1	0.39	0.339	0.493	0.276	-0.319	-0.411	0.605	-0.752	1.02	1.84 (inactive)	0.0149	-0.132 (inactive)	-0.389 (inactive)	-0.365 (inactive)	0.294 (inactive)	0.528	0.0082	-0.467	0.354	-0.666
C=CCC(OC(C)=O)[C@@H]1[C@@H](N(Cc2ccc(-c3ccccc3)cc2)C(=O)c2ccc(C)cc2)c2cc(OCCCO)ccc2N1C(=O)Cc1ccc(OC)cc1 (stereo not given in full)	-0.109	-0.33	-0.026	0.386	0.534	-0.177	1.85	0.0835	0.115	-1.58 (inactive)	-0.0283	-0.536 (inactive)	0.307 (inactive)	0.904 (inactive)	0.429 (inactive)	1.36	-0.101	-0.691	-0.0431	0.726
Cc1ccc([C@H]2C(C(=O)O)=C[C@@H](C(C)C)N2S(=O)(=O)c2ccc(C)cc2)cc1	1.96	1.29	1.3	0.956	0.126	-0.376	-0.209	-0.297	0.133	1.85 (inactive)	-0.167	0.0491 (inactive)	0.633 (inactive)	-0.424 (inactive)	1.01 (inactive)	0.946	0.0173	-0.165	0.28	-0.542
CC[C@@H]1C=C(C(=O)O)[C@H](c2ccc(C(C)C)cc2)N1S(=O)(=O)c1ccc(C)cc1	2.08	1.21	1.17	1.03	0.919	0.52	-1.25	0.0565	1.35	0.734 (inactive)	0.764	-0.822 (inactive)	0.448 (inactive)	-0.0137 (inactive)	-0.0578 (inactive)	0.939	0.432	0.145	1.22	0.34

Source: PubChem BioAssay
